# Beta cell apopt = blocks beta cell apoptosis | 0.8% of 300,000 active | protection from apoptosis, % (no concentration beside the values) | INS-1E cytokine-induced death, ATP luminescence, 48 h; percent of positive-control rescue, neutral wells zero;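 active = Every replicate reaches about 75%, or at least half do and their mean reaches it too, limit read from the data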;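 note: 0% = cytokine-treated negative control wells and 100% = positive control rescue; higher means more ATP so stronger rescue from cytokine killing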
# MPTP block = permeability transition pore inhibition. 1.4% of 360,000 active. isolated mouse mitochondria, Ca2+ swelling absorbance, 30 min. AID 602449. inhibition, % at 10 µM;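 active = inhibition of 50% or more, scaled per plate between neutral and stimulator controls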;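 note: 0% = DMSO wells given calcium and 100% = 1 mM EGTA wells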
# NR3A LBD binder = modulates the human NR3A ligand-binding domain | NR3A LBD differential scanning fluorimetry, Tm shift; 0% = protein alone, 100% = glycine-bound protein | Tm shift relative to glycine control, % at 25 µM | 2.5% of 340,000 active;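 active = melting temperature shift of at least 10% of the positive control shift, at one fixed dose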
# Mdm2-MdmX inh = human Mdm2/MdmX binding inhibition; O15151+Q00987; SaOS-2 split-luciferase Mdm2/MdmX complementation, luminescence; inhibition, % at 8 µM; 3% of 330,000 active; AID 485346;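 active = inhibition of at least 50% at 8 µM in the primary screen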
# Target sequence (O15151 whole entry, looked up): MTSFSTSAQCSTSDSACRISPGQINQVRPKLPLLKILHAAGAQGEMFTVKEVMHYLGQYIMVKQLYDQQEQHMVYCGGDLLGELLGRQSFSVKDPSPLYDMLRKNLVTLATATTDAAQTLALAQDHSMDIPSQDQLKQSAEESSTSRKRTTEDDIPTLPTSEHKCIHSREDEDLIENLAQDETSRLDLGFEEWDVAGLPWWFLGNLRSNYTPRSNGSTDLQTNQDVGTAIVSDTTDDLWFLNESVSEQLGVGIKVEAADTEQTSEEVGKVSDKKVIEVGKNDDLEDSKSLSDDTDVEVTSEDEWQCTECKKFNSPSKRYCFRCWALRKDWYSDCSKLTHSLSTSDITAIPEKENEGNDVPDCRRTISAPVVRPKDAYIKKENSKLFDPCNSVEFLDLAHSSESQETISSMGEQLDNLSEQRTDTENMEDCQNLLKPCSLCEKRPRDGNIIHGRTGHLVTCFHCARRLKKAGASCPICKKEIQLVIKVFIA
# Target sequence (Q00987 whole entry, looked up): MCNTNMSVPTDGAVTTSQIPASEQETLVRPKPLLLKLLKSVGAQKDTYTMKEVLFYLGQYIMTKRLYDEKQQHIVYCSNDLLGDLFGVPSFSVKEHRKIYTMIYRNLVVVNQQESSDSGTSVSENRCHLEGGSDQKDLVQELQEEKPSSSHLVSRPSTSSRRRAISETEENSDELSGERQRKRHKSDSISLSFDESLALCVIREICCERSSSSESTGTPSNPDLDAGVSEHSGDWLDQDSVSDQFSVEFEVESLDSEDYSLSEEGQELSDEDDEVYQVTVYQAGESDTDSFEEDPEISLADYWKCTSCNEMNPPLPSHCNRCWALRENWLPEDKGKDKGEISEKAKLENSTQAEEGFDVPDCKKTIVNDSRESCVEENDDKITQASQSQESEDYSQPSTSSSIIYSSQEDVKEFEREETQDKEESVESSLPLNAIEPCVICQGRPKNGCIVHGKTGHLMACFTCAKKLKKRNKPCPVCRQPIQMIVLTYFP
# Gli-Sufu block = antagonists of Gli-Sufu signaling | Sufu-KO-LIGHT fibroblasts, Gli luciferase reporter luminescence | inhibition, % at 5 µM | 0.74% of 340,000 active;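 active = inhibition above about 55%, limit read from the data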;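 note: 0% = DMSO-treated cells and 100% = wells with medium but no cells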
# CSC inhib = blocks cancer stem cells | cancer stem cell-like cells viability, luminescence | inhibition, % at 7.5 µM | 1.1% of 300,000 active | AID 2717; in the data active = inhibition above about 75%; tested in HMLE shEcad cells
# Mdm2-MdmX conf = confirmation of human Mdm2/MdmX interaction inhibitors | shares compounds with Mdm2-MdmX inh | Mdm2-MdmX binding, luminescent assay | inhibition, % at 8 µM | 55% of 10,000 active | AID 489028; in the data active = inhibition above about 40%
# FLuc counter = counter-screen for Mdm2/MdmX inhibitors: full-length luciferase; shares compounds with Mdm2-MdmX inh; 77% of 6,200 active; inhibition, % at 8 µM; SaOS-2 full-length luciferase counterscreen, luminescence;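 active = mean inhibition at 8 µM reaching about 37%, which flags the compound as non-specific, limit read from the data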;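 note: p53-null SaOS-2 cells with luciferase driven by a doxycycline-inducible promoter; compound on cells about two nights before reading with doxycycline added after day one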
# Starred values were filed as active, the others as inactive; . = no result shown. Compounds with a hit are over-represented: about 6.6% of the library has one in this group of screens.
SMILES,Beta cell apopt,MPTP block,NR3A LBD binder,Mdm2-MdmX inh,Gli-Sufu block,CSC inhib,Mdm2-MdmX conf,FLuc counter
Cc1ccc(-n2nc3c(=O)n(CC(=O)NC(C)CCc4ccccc4)nc(C)c3c2C)cc1 (stereo unspecified),9,6,0,50*,14,2,9,.
Cc1cccn2c(=O)c3cc(C(=O)NC4CCCC4)n(C)c3nc12,-4,-1,-1,51*,-21,47,51*,67*
S=C(NCc1ccccc1)NC1CCCCC1,-11,-1,6,6,-1,-9,.,.
O=C(Nc1cccc([N+](=O)[O-])c1)c1ccccc1,-3,2,-9,-15,-1,0,.,.
CCOC(=O)c1ccc(Oc2cc(C)nc(SC)n2)cc1,2,2,-1,56*,2,68,58*,49*
CN(C[C@H](Cc1ccccc1)N(C[C@H](Cc1ccccc1)N(CC1(c2ccccc2)CC1)N=O)N=O)N=O,1,0,-3,13,24,2,.,.
COc1ccc2nc(NC(=O)/C=C/c3ccc4c(c3)OCO4)sc2c1,.,.,.,83*,.,1,52*,35
C=CCC[C@H](Cc1ccc(F)cc1)C(=O)OC[C@@H](NC(=O)[C@@H](CC=C)CC(=O)N(CCO)Cc1ccccc1)C(C)(C)C,4,-2,-6,50*,6,51,15,.
N#Cc1c(N)nc(SCC(=O)C23CC4CC(CC(C4)C2)C3)c(C#N)c1-c1ccc(Cl)cc1,7,0,0,28,6,5,.,.
O=C(Nc1ccc(Cl)c(S(=O)(=O)N2CCOCC2)c1)c1n[nH]c(=O)c2ccccc12,-3,0,0,60*,-1,.,-13,.
COc1ccc(C(=O)/C=C/c2ccc(O)cc2)c(O)c1C/C=C(\C)CCC=C(C)C,.,6,30*,68*,6,.,-4,.
O=C1CC(c2cc(F)ccc2F)c2cc3c(cc2N1)CCC3 (stereo unspecified),-1,3,-4,52*,4,54,52*,72*
CCCCN1CC(=O)N2[C@H]3c4cc(Cl)ccc4OC[C@@H]3[C@H](C(=O)OCC)[C@]2(C)C1=O,6,-1,0,7,-8,3,.,.
Nc1ccn([C@@H]2O[C@H](CO)[C@@H](O)[C@@H]2O)c(=O)n1,8,0,-1,.,40,60,.,.
CCn1cc([N+](=O)[O-])c(C(=O)N2N=C(c3ccc4ccccc4c3)CC2c2ccccc2O)n1 (stereo unspecified),3,0,-11,61*,-2,-3,59*,86*
COc1cccc(/C=C/C(=C2/C(=O)N(c3ccccc3)N=C2C)c2ccc(Br)cc2)c1OC,.,-1,-1,59*,1,76*,10,.
Cc1c(Cl)cccc1NC(=O)CCC(=O)N/N=C/c1ccc[nH]1,-4,0,-8,55*,18,38,41*,42*
CC(C)C[C@@H](C(=O)NC1CC1)N1C(=O)N2CCc3c([nH]c4ccccc34)[C@@]2(C)C1=O,3,-1,-4,-2,2,4,.,.
O=C(NNc1nc(-c2ccc(Br)cc2)cs1)c1ccco1,7,1,-2,37,-20,45,.,.
O=C(CCCN1C(=O)/C(=C/c2ccccc2)SC1=S)N1CCOCC1,-20,0,2,30,-1,.,.,.
COc1ccc(C(=O)c2cc([N+](=O)[O-])ccc2N2CCCC2)cc1,1,0,5,50*,-6,-12,64*,53*
CCn1c2ccccc2c2cc(NC(=O)CNCc3ccccc3OC)ccc21,12,1,-7,57*,-6,71,56*,81*
CC(=O)C1=C(O)C(=O)N(Cc2ccccc2)C1c1ccc([N+](=O)[O-])cc1 (stereo unspecified),-2,0,.,16,.,-23,.,.
O=C1/C(=C\c2cc(Br)cc(Br)c2O)SC(=S)N1Cc1ccccc1,0,20,-2,91*,1,78*,79*,37*
Cc1ccc(-n2nnnc2SCC(=O)Nc2ccc3c(c2)OCCO3)cc1C,3,2,-1,6,-15,-9,.,.
SMILES,Beta cell apopt,MPTP block,NR3A LBD binder,Mdm2-MdmX inh,Gli-Sufu block,CSC inhib,Mdm2-MdmX conf,FLuc counter
Cc1c(CCOC(=O)C23CC4CC(CC(C)(C4)C2)C3)sc[n+]1CC(=O)c1ccccc1,54,5,-2,54*,26,-7,26,.
CCn1c(=O)cc(SCC(=O)N2CCN(c3ccccc3OC)CC2)c2ccccc21,-11,-1,-2,62*,24,.,37,.
CCOc1ccc(N/C=C/C(=O)c2ccc(OC)cc2)cc1,-6,0,2,-27,-39,-5,.,.
CC(=O)NNc1nc(-c2ccc(NC(C)=O)cc2)cs1,-3,1,0,19,-14,3,.,.
O=C(Nc1ccc(F)cc1F)Nc1ccc(F)cc1F,2,17,-2,-16,27,-2,.,.
COc1ccc(N/C=C\C(=O)c2ccc(C)cc2)cc1OC,1,-1,-8,-8,-46,.,.,.
Cc1ccc(NCSc2ccc(Cl)cc2)cc1,.,1,-14,.,-44,.,.,.
CCOC(=O)c1c(NC(=O)COc2ccccc2C#N)sc2c1CC(C)(C)NC2(C)C,7,0,-9,51*,29,-2,15,.
NS(=O)(=O)c1ccc(CNC(=O)c2cc(-c3ccccn3)nc3ccc(Cl)cc23)cc1,.,2,-11,51*,-3,-15,14,.
N#C/C(=C\c1ccccc1[N+](=O)[O-])C(=O)NCc1ccccc1,-13,2,3,-5,5,3,.,.
CC1=CC(=O)C(C(C)C)=C/C1=N\OC(=O)c1cccc2nc(C)oc12,-5,0,1,53*,28,7,20,.
CC(=O)Nc1nc(C)cs1,1,0,-1,19,3,-8,.,.
CCOC(=O)C1=CNS(=O)(=O)NC1c1ccc(C(=O)OC)cc1 (stereo unspecified),.,0,0,19,4,.,.,.
CCCC(=O)N1CCC1(C)C(=O)Nc1cccc(OC(C)C)c1 (stereo unspecified),.,1,.,.,.,.,.,.
C[C@]12c3[nH]c4ccc(Cl)cc4c3CCN1C(=O)[C@@H](CC(=O)NCC13CC4CC(CC(C4)C1)C3)C[C@@H]2C(=O)N1CCCCC1,.,-2,-6,74*,5,.,39,.
Clc1ccccc1/C=C/c1nc(-c2ccccn2)no1,4,2,-1,66*,5,15,54*,95*
CCCc1nc2oc3c(Cl)ncnc3c2c2c1CCCC2,-8,9,0,100*,1,2,12,.
COc1ccc(Nc2nc(CN3CCOCC3)nc3sc4c(c23)CCC(C)C4)cc1OC (stereo unspecified),1,.,.,17,.,7,.,.

# Screening results from PubChem.
